Test results as given in paper PMC11006913.
Positions count from the first letter of the chain named.

Columns and labels:
Assay in all cases: PBM; 200 nM protein, PBS
Settings in all cases: dsDNA, one strand shown
PAX4 [1] = target: T1, PAX4 (Homo sapiens, UniProt O43316 9-242, R200K)
T1 sequence: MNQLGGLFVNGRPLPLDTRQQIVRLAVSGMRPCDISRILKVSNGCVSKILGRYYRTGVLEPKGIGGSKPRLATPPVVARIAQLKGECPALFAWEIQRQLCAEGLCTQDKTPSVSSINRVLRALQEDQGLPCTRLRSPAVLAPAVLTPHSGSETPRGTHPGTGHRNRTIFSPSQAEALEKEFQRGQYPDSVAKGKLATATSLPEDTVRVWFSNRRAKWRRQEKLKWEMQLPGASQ

PAX4 [2] = target: T2, PAX4 (Homo sapiens, UniProt O43316 9-242)
T2 sequence: T1 sequence with K192R

PAX4 [3] = target: T3, PAX4 (Homo sapiens, UniProt O43316 9-242, R200Q)
T3 sequence: T1 sequence with K192Q

PAX4 [4] = target: T4, PAX4 (Homo sapiens, UniProt O43316 9-242, F177V)
T4 sequence: T1 sequence with F169V, K192R

PAX4 [5] = target: T5, PAX4 (Homo sapiens, UniProt O43316 9-242, F177Y)
T5 sequence: T1 sequence with F169Y, K192R

PAX4 [6] = target: T6, PAX4 (Homo sapiens, UniProt O43316 9-242, R227W)
T6 sequence: T1 sequence with K192R, R219W

CRX = CRX (Homo sapiens, UniProt O43186 26-111, R41L)
CRX, sequence (O43186 26-111 R41L): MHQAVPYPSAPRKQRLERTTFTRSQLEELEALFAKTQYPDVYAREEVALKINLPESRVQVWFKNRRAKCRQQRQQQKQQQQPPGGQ

| Sequence | binding signal (PAX4 [1]) | binding signal (PAX4 [2]) | binding signal (PAX4 [3]) | binding signal (PAX4 [4]) | binding signal (PAX4 [5]) | binding signal (PAX4 [6]) | binding signal (CRX) |
| --- | --- | --- | --- | --- | --- | --- | --- |
| ATTTAGAG | 10.6 upbm affinity estimate (log intensity, higher = more binding, comparable within an allelic series) | 10.7 upbm affinity estimate (log intensity, higher = more binding, comparable within an allelic series) | 10.6 upbm affinity estimate (log intensity, higher = more binding, comparable within an allelic series) | 10.1 upbm affinity estimate (log intensity, higher = more binding, comparable within an allelic series) | 10.2 upbm affinity estimate (log intensity, higher = more binding, comparable within an allelic series) | 10.2 upbm affinity estimate (log intensity, higher = more binding, comparable within an allelic series) | – |
| TAGTATAA | 10.7 upbm affinity estimate (log intensity, higher = more binding, comparable within an allelic series) | 10.8 upbm affinity estimate (log intensity, higher = more binding, comparable within an allelic series) | 10.8 upbm affinity estimate (log intensity, higher = more binding, comparable within an allelic series) | – | – | 10.5 upbm affinity estimate (log intensity, higher = more binding, comparable within an allelic series) | – |
| ATTACCCG | 10.6 upbm affinity estimate (log intensity, higher = more binding, comparable within an allelic series) | 11 upbm affinity estimate (log intensity, higher = more binding, comparable within an allelic series) | – | 9.93 upbm affinity estimate (log intensity, higher = more binding, comparable within an allelic series) | 9.92 upbm affinity estimate (log intensity, higher = more binding, comparable within an allelic series) | 10.1 upbm affinity estimate (log intensity, higher = more binding, comparable within an allelic series) | – |
| CCCGCGCG | 9.26 upbm affinity estimate (log intensity, higher = more binding, comparable within an allelic series) | 9.11 upbm affinity estimate (log intensity, higher = more binding, comparable within an allelic series) | 9.18 upbm affinity estimate (log intensity, higher = more binding, comparable within an allelic series) | 9.01 upbm affinity estimate (log intensity, higher = more binding, comparable within an allelic series) | 9.06 upbm affinity estimate (log intensity, higher = more binding, comparable within an allelic series) | 9.19 upbm affinity estimate (log intensity, higher = more binding, comparable within an allelic series) | – |
| CATGTTAG | 10.7 upbm affinity estimate (log intensity, higher = more binding, comparable within an allelic series) | 10.8 upbm affinity estimate (log intensity, higher = more binding, comparable within an allelic series) | 10.7 upbm affinity estimate (log intensity, higher = more binding, comparable within an allelic series) | 10.1 upbm affinity estimate (log intensity, higher = more binding, comparable within an allelic series) | 10.2 upbm affinity estimate (log intensity, higher = more binding, comparable within an allelic series) | 10.3 upbm affinity estimate (log intensity, higher = more binding, comparable within an allelic series) | – |
| CTCGCCTC | 9.23 upbm affinity estimate (log intensity, higher = more binding, comparable within an allelic series) | 9.21 upbm affinity estimate (log intensity, higher = more binding, comparable within an allelic series) | 9.24 upbm affinity estimate (log intensity, higher = more binding, comparable within an allelic series) | 9.31 upbm affinity estimate (log intensity, higher = more binding, comparable within an allelic series) | 9.3 upbm affinity estimate (log intensity, higher = more binding, comparable within an allelic series) | 9.28 upbm affinity estimate (log intensity, higher = more binding, comparable within an allelic series) | – |
| GGCGCGAC | 9.13 upbm affinity estimate (log intensity, higher = more binding, comparable within an allelic series) | 9.13 upbm affinity estimate (log intensity, higher = more binding, comparable within an allelic series) | 9.1 upbm affinity estimate (log intensity, higher = more binding, comparable within an allelic series) | 9.14 upbm affinity estimate (log intensity, higher = more binding, comparable within an allelic series) | 9.06 upbm affinity estimate (log intensity, higher = more binding, comparable within an allelic series) | 9.21 upbm affinity estimate (log intensity, higher = more binding, comparable within an allelic series) | – |
| CGTTGGCC | 9.3 upbm affinity estimate (log intensity, higher = more binding, comparable within an allelic series) | 9.3 upbm affinity estimate (log intensity, higher = more binding, comparable within an allelic series) | 9.53 upbm affinity estimate (log intensity, higher = more binding, comparable within an allelic series) | 9.43 upbm affinity estimate (log intensity, higher = more binding, comparable within an allelic series) | 9.4 upbm affinity estimate (log intensity, higher = more binding, comparable within an allelic series) | 9.45 upbm affinity estimate (log intensity, higher = more binding, comparable within an allelic series) | – |
| GGAAAATA | 10.5 upbm affinity estimate (log intensity, higher = more binding, comparable within an allelic series) | 10.7 upbm affinity estimate (log intensity, higher = more binding, comparable within an allelic series) | – | 10.1 upbm affinity estimate (log intensity, higher = more binding, comparable within an allelic series) | 10.1 upbm affinity estimate (log intensity, higher = more binding, comparable within an allelic series) | – | – |
| AGGCCGCC | 9.08 upbm affinity estimate (log intensity, higher = more binding, comparable within an allelic series) | 9.11 upbm affinity estimate (log intensity, higher = more binding, comparable within an allelic series) | 9.15 upbm affinity estimate (log intensity, higher = more binding, comparable within an allelic series) | 9.15 upbm affinity estimate (log intensity, higher = more binding, comparable within an allelic series) | 9.1 upbm affinity estimate (log intensity, higher = more binding, comparable within an allelic series) | 9.22 upbm affinity estimate (log intensity, higher = more binding, comparable within an allelic series) | – |
| CGTATTAA | 11.8 upbm affinity estimate (log intensity, higher = more binding, comparable within an allelic series) | 12.2 upbm affinity estimate (log intensity, higher = more binding, comparable within an allelic series) | 11.5 upbm affinity estimate (log intensity, higher = more binding, comparable within an allelic series) | 10.5 upbm affinity estimate (log intensity, higher = more binding, comparable within an allelic series) | 11 upbm affinity estimate (log intensity, higher = more binding, comparable within an allelic series) | 11 upbm affinity estimate (log intensity, higher = more binding, comparable within an allelic series) | 11.2 upbm affinity estimate (log intensity, higher = more binding, comparable within an allelic series) |
